# The list is not random: actives were taken first. Their share in the collection is about 3.9%.
# SARS 3CLpro inh: SARS-CoV 3CLpro protease inhibition | P0C6X7 | recombinant SARS-CoV 3CLpro, quenched FRET peptide cleavage | inhibition, % at 6 µM | 290,000 tested, 0.14% active | AID 1706; in the data active means inhibition above about 12%
# BoNT-A LC inh2: inhibitors of Botulinum neurotoxin A light chain protease. multiplex microsphere protease substrate cleavage, flow cytometry. inhibition, % at 10 µM. 360,000 tested, 0.17% active. AID 588499; further: plate controls were buffer without enzyme for full effect and enzyme alone for no effect
# CCHFV vOTU inh: blocks the CCHF virus ovarian tumor domain protease; CCHFV vOTU protease, Pep-AMC fluorescence; inhibition, % at 11.5 µM; 370,000 tested, 0.55% active; AID 651958; in the data active means inhibition above about 30%; further: 0% = vehicle wells with enzyme and 100% = no enzyme wells
# Autofluor counter: compound fluorescence in toxin protease inhibitor counterscreen; AID 624483; fluorescence intensity (test concentration not listed); 360,000 tested, 3.1% active; compound autofluorescence counterscreen, microsphere flow cytometry; active compounds read high; in the data active means fluorescence intensity above about 16000; inconclusive means no clear call, values can overlap the other calls
# BoNT-F LC inh: inhibitors of Botulinum neurotoxin F light chain protease. Multiplex microsphere protease cleavage assay, flow cytometry. inhibition, % at 10 µM. 360,000 tested, 0.22% active. AID 588497; in the data active means inhibition above about 35%, passing the limit was not always enough; inconclusive means no clear call, values can overlap the other calls; further: plate controls were buffer without enzyme for full effect and enzyme alone for no effect
# Anthrax LF inh2: anthrax lethal factor protease inhibition; P15917; multiplex microsphere protease cleavage assay, LF; inhibition, % at 10 µM; 360,000 tested, 0.12% active; AID 588501; further: plate controls were buffer without enzyme for full effect and enzyme alone for no effect
# Target sequence (P15917 whole entry, looked up): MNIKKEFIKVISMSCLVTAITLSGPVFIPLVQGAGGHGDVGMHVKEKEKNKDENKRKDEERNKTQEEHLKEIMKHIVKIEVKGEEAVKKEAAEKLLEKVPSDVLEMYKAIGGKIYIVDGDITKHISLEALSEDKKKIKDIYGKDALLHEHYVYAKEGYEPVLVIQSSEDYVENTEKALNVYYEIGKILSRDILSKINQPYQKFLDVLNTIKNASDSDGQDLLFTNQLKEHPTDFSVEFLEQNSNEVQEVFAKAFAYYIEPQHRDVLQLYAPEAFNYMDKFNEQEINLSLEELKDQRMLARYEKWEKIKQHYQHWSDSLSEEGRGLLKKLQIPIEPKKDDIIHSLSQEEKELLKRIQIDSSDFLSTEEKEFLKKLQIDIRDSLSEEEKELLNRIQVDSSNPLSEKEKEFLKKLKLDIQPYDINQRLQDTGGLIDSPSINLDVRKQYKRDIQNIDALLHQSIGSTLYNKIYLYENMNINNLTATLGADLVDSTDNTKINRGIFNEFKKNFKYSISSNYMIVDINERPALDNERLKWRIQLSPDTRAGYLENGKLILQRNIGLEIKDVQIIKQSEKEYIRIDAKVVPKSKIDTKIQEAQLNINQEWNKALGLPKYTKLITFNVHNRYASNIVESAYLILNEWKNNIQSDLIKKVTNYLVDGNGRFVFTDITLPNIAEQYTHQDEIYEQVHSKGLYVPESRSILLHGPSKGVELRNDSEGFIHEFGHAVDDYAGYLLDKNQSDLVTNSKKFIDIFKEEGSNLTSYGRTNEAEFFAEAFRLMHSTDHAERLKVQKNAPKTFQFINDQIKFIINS
# Active calls of the source: *; ? = inconclusive; . = not tested or not shown. Unless noted, no stated cut-off is given here; in the data, active means inhibition above about 30%; inconclusive means no clear call, values can overlap the other calls; inactive means below that.
SMILES,SARS 3CLpro inh,BoNT-A LC inh2,CCHFV vOTU inh,Autofluor counter,BoNT-F LC inh,Anthrax LF inh2
Cc1cc2c(n1-c1ccc(Br)cc1)CC(C)(C)CC2=O,1.7,-0.1,4.8,16349*,-0.3,-2.4
Cc1ccc(S(=O)(=O)CCC(=O)OCc2nc(N)nc(Nc3ccccc3C)n2)cc1,.,0.0,-1.2,5567,-6.8,3.7
CC(C)(C)c1csc(SCC(=O)Nc2ccc(Cl)cn2)n1,-1.2,2.2,4.3,18967*,1.2,-8.5
O=[N+]([O-])c1cccc(CN(CCO)Cc2ccccc2)c1,-0.1,-1.4,-1.6,16829*,-5.3,-1.0
CC(C)CCN1CCC(N)=NC1=O,3.0,-1.4,-10.8,4776,-5.6,-1.7
C=CCn1c(O)c(C(C)=NCCc2ccccc2)c(=O)[nH]c1=O,-3.7,14.1,-6.4,15331,14.8,-16.4
O=C(Nc1cccc2[nH]ncc12)c1ccc(F)cc1,0.8,?,-3.5,22322*,2.2,-5.0
FC(F)(F)c1cc(C(F)(F)F)c2ccc(N3CCN(c4ccc(Cl)cc4)CC3)nc2n1,-2.8,3.1,3.4,21584*,3.8,-1.9
Cc1ccc(-c2nnn(CC(=O)N(CC(=O)NC(C)C)c3cnc4ccccc4c3)n2)o1,2.9,-0.4,12.5,7183,2.5,-1.8
CC(=O)Nc1cccc(NC(=O)CSc2nnc(Cc3cccn3C)n2-c2ccc(F)cc2)c1,-3.5,2.5,7.2,21922*,1.7,-8.3
O=C(Nc1ccc(-c2nc3ccccc3o2)c(O)c1)c1cc(-n2cnnc2)ccc1Cl,1.3,-1.6,-48.6,21640*,-2.3,0.9
Cc1cc(Nc2ccccc2)nc(N2CCOCC2)n1,6.7,-0.6,6.6,4787,-13.6,-2.1
COc1ccccc1N1CCN(c2cc(=O)n(-c3ccc(Cl)cc3)c(=O)[nH]2)CC1,-1.9,-0.1,1.4,6067,-0.7,1.0
COc1ccc(/C=C(/C#N)C(=O)NC2CCCCC2)cc1Br,3.4,0.9,-23.4,3886,35.8*,0.6
COc1ccc2nc(N3CCCC3)[nH]c2c1,-4.1,?,-11.3,24269*,-2.2,-0.3
COc1cccc(-c2nc(CS(=O)CC(=O)NCCCOC(C)C)c(C)o2)c1 (centres undefined),1.9,2.4,-5.7,21012*,5.2,-0.8
CCOCc1nnc(NC(=O)C2c3ccccc3Oc3ccccc32)s1,7.1,-0.3,5.0,2611,-1.2,-1.1
CSc1nnc(C)c(=O)[nH]1,-0.9,-4.8,-7.8,25237*,-8.1,-1.6
O=C(NOCc1ccccc1)c1coc(-c2ccccc2)n1,.,-0.3,-0.5,3041,-11.9,2.4
Cc1ccc2nc(SCC(=O)c3cc(C)n(C)c3C)[nH]c2c1,2.6,-0.5,10.2,2270,2.3,-4.5
COc1ccc(NC(=O)c2ccc(CN(c3cc(Cl)ccc3C)S(=O)(=O)c3ccccc3)cc2)cc1OC,4.1,-3.7,11.8,20845*,-10.9,-4.1
C=CCN1C(=O)[C@@H](CC(=O)NCc2cccc(C(F)(F)F)c2)[C@]2(C(=O)OC)CCCCC=C12,.,.,9.6,.,.,.
Cc1cc(NC(=O)c2ccc(Cl)cc2)ccc1NC(=O)c1ccccc1Cl,-1.7,4.1,3.4,2820,37.1*,-12.5
CN1C(=O)CC(NNC(=O)c2ccccc2)C1=O (centres undefined),1.4,-0.4,13.2,3433,-7.9,-3.6
Cc1ccc(NC(=O)N2CCCC2C(=O)NCCC2=CCCCC2)cc1 (centres undefined),1.3,?,-5.0,18611*,5.7,-9.5
SMILES,SARS 3CLpro inh,BoNT-A LC inh2,CCHFV vOTU inh,Autofluor counter,BoNT-F LC inh,Anthrax LF inh2
CCOCCCn1c(=N)c(C(=O)NCCN2CCOCC2)cc2c(=O)n3cccc(C)c3nc21,-7.0,-1.1,-160.9,22990*,-2.5,0.2
Cc1ccc(-n2c(SCC(=O)N/N=C/C=C\c3ccccc3[N+](=O)[O-])nnc2-c2ccccc2)cc1,.,.,6.3,.,.,.
CCOC(=O)c1snc2c(=O)[nH]cnc12,-0.2,-6.6,-22.3,18607*,-13.2,-4.1
COc1ccc(C2=NOC3(CC(=O)N(c4ccc(F)cc4)C3=O)C2)c(OC)c1 (centres undefined),4.3,5.2,4.2,15217,6.7,1.6
CC(C(=O)c1ccc(Br)cc1)[n+]1cccc2ccccc21 (centres undefined),-4.9,-4.5,-13.6,16961*,?,-7.7
CCC(CC)c1nnc(NC(=O)CSCc2c(C)noc2C)s1,.,0.4,2.3,2889,-2.3,0.2
Clc1ccc(-c2cc(-c3nnc4n3CCCCC4)c3ccccc3n2)cc1,2.9,0.4,2.3,2062,1.2,-1.8
CCc1nc(SCC(=O)Nc2ccc3c(c2)OCCO3)c2oc3ccccc3c2n1,-0.5,-0.3,2.9,2148,5.1,-1.3
COC(=O)c1sc2cc([N+](=O)[O-])cc(SCC(C)C)c2c1N,-2.4,23.6,0.0,6894,15.9,15.0
CC(=O)Nc1cccc(NC(=O)CCc2ccccc2)c1,-4.7,0.2,2.3,2181,3.4,0.5
c1ccc(Sc2nc(N3CCCCC3)nc(N3CCCCC3)n2)nc1,2.2,?,12.9,19461*,3.7,-7.0
CCCCNC(=O)c1cc(C)nc2ccccc12,1.5,1.3,29.2,4239,-0.4,-2.1
OCCN(Cc1ccccc1)Cc1ccccc1O,-0.1,1.3,-8.9,3502,-1.1,-3.7
O=C(CNC(=O)c1ccco1)OCc1c(F)cccc1Cl,-3.1,?,-6.8,20975*,4.1,-1.5
Cc1ccc(-c2csc3ncnc(SCC(=O)NCC4CCCO4)c23)cc1 (centres undefined),.,-1.8,-2.1,9569,-3.2,-1.7
O=C(Nc1ccc(Cl)cc1Cl)c1n[nH]c(Cn2cncn2)n1,-3.8,?,-4.1,20568*,-2.9,2.8
Cc1nc(NC(=O)c2cc(-n3cnnc3)ccc2Cl)ccc1Br,-4.9,-5.2,2.0,21255*,-5.4,0.0
Cc1ccccc1-n1sc2cc(F)ccc2c1=O,0.6,88.6*,-11.8,4686,-7.6,-0.2
Cc1cc(C)nc(N2CCCC(C(=O)NCc3cccs3)C2)n1 (centres undefined),-1.2,3.4,11.7,21442*,3.1,-3.6
CC1(C(=O)NS(=O)(=O)Cc2ccccc2)CCN1C(=O)Cc1ccccc1Cl (centres undefined),.,-0.5,11.9,4246,-3.8,-2.0
Cc1c(Cl)cccc1NC(=O)CN1CCN(CCO)CC1,-2.7,1.5,-10.7,22331*,2.0,-11.1
O=c1nc2s/c(=C\c3ccco3)c(=O)n2nc1Cc1ccc(F)cc1,5.3,-2.0,2.8,25032*,-4.3,-1.9
O=C(Cc1ccccc1)Nc1cccc(N2CCCC2)c1,0.0,?,-6.5,22002*,-25.0,-8.2
Cc1nc(Nc2ccncc2)c2oc3ccccc3c2n1,0.8,1.1,9.6,7268,11.0,-0.3

# Screens as filed in PubChem BioAssay.
